Screening data as filed in PubChem.
Most compounds without a hit are left out; they make up all but 3.4% or so of the library.
HSF1 activator: HSF-1 activators, primary screen, NIH3T3-HGL cells, MG132 stress, luminescence, single point. AID 504408, 2011. 300,000 compounds, 1.7% hits. activation, % at 9 µM. NIH3T3-HGL HSF-1 luciferase reporter, 8 h; 100% = twice DMSO control signal;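 active = mean replicate activation of at least 50% with a set share of replicates each reaching 50%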;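 also: 0% = median of the neutral control wells and 100% = twice that signal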
HSF1 inh: HSF1 inhibitors in luciferase reporter cells, primary screen, cell-based, NIH3T3, luminescence. activity change, negative = inhibition, % at 7.5 µM (by protocol). AID 2098, 2009. NIH3T3-HGL HSE-luciferase, MG132-induced, luminescence 8 h; active compounds read low. 300,000 compounds, 0.77% hits;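 active = more than half of replicate wells show activity change below -50%, luminescence cut by over half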;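 also: luciferase reports HSF-1 transcriptional activity via heat shock element; 0% = median of DMSO wells and -100% = zero luminescence signal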
esBAF inh: Bmi1 luciferase reporter increase in mESCs, primary screen, esBAF inhibitor project, mouse ES cells, Bmi1 luciferase knock-in, single point; 350,000 compounds, 2% hits; reporter increase, % at 12.5 µM; 24 h; 100% = twice the neutral-well signal; in the data active = activation above about 40%;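 also: 0% = median of the plate's neutral control wells and 100% = double that signal; a rise in the Bmi1 reporter signal indicates esBAF inhibition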
Vif inh: HIV Vif self-association inhibitors, primary screen, imaging, HEK293T, single point; HEK293T cells, Vif self-association by quenched fluorescence, 24 h; inhibition, % at 7.49 µM; 340,000 compounds, 0.35% hits; AID 602346, 2012; in the data active = inhibition above about 50%, passing the limit was not always enough
Active calls of the source: *; ? = inconclusive; nt = not tested or not shown.

SMILES	HSF1 activator	HSF1 inh	esBAF inh	Vif inh
Cc1nn(C)cc1/C=N/NC(=S)Nc1ccccc1	26.5	5.4	68.7*	-1.9
COC(=O)C(Cc1ccc(OC(=O)c2ccccc2C)cc1)N1Cc2ccccc2C1=O (stereo unspecified)	43.9	13.2	nt	nt
COc1ccccc1NC(=O)CN(C)S(=O)(=O)c1ccc2c(c1)CCC(=O)N2	1.2	-7.5	2.5	-7.7
CCN1CCN(c2cc(C)c3cc(NC(=S)N4CCCC(C)C4)ccc3n2)CC1 (stereo unspecified)	-81.7	-78.7*	-23.1	nt
CCC(=O)Nc1nc(-c2ccc3c(c2)CC(C)N3S(C)(=O)=O)cs1 (stereo unspecified)	6.7	8.8	54.3*	nt
NS(=O)(=O)c1ccc(NC(=O)CCCCC(=O)Nc2ccc(S(N)(=O)=O)cc2)cc1	6.6	7.6	-4.4	8.1
CCOC(=O)c1sc(NC(=O)Nc2cccc(Cl)c2)cc1C	49.9	8.8	nt	-22.2
Cc1ccc(NC(=O)CCN2CCCCC2)cc1	-67.9	-63.4*	-54.2	-3.4
O=C(CC(F)(F)F)N1C[C@H]2[C@@H](c3ccccc31)[C@H](CO)N2C(=O)C1CCCC1	nt	nt	6.2	nt
Cc1ccc(NC(=S)Nc2ccccn2)c(C)c1	60.3*	22.2	nt	-12.6
COc1cc(/C=N/O)ccc1OCc1ccc(C(=O)O)cc1	-81.2	-76.7*	nt	1.9
Cc1cc(NC(=S)NC(=O)CC(C)C)ccc1Br	13.1	7.2	57.9*	-2.6
C(=C\c1ccccc1)/CSc1ccccn1	129.9*	104.1	nt	5.6
O=C(/C=C/NNC(=O)c1ccc(Cl)cc1)c1ccccc1	37.0	22.7	nt	14.1
Cc1ccc(N=C2C(=S)N(c3ccc(C)cc3)C(=N)N2/N=C/c2ccc(Cl)cc2)cc1	107.6*	67.1	?	-8.3
O=C(c1cc(COc2ccc3c(c2)CCCC3)on1)N1CCCC1	18.3	30.5	67.8*	1.0
CCc1ccc(N2C(=O)/C(=C/c3cccs3)N(CC(=O)OC)C2=S)cc1	-6.6	2.1	-4.0	116.1*
O=C(NCc1ccccc1)c1noc2c1CCCCC2	31.7	12.2	34.4	-0.1
Cc1ccc(-c2nc3cnccn3c2Nc2ccccc2)o1	37.4	17.4	44.5*	nt
CC1CC(C)CN(C(=O)CNC(=O)c2sc3ccccc3c2Cl)C1 (stereo unspecified)	nt	nt	23.0	-0.3
c1cc(-c2ccc(N3CCOCC3)cc2)n2ccnc2c1	nt	nt	57.1*	-2.8
CCC(=O)NC(=S)Nc1ccc(NC(=O)c2ccc(Br)o2)cc1	27.6	2.8	68.6*	-6.2
Cc1noc(C)c1NC(=O)Nc1cccc2c1O[C@@H](CN(C)C(=O)Nc1ccc3c(c1)OCO3)[C@H](C)CN([C@@H](C)CO)C2=O	nt	nt	1.3	nt
Cc1ccc(S(=O)(=O)N[C@@H]2CC[C@@H](CCn3cc(-c4cccnc4)nn3)O[C@H]2CO)cc1	nt	nt	-5.1	nt
C/[N+]([O-])=C\C1C(=O)CC(C)(C)CC1=O	-62.7	-54.5*	nt	-9.7
SMILES	HSF1 activator	HSF1 inh	esBAF inh	Vif inh
COc1ccc(S(=O)(=O)N2CCCCN3[C@H](CO)[C@@H](c4ccc(C5=CCCC5)cc4)[C@H]3C2)cc1	nt	nt	-1.3	nt
CC(=O)Nc1ccc(NC(=O)COc2ccc3c(c2)CCC3)cc1	-54.1	-39.7	nt	21.6
Cc1ccc(NC(=O)CCN2CCN(CCO)CC2)cc1	nt	nt	3.1	?
O=C(OCC(=O)N1CCc2ccccc21)c1cccnc1	8.0	3.3	0.7	-2.2
Cc1ccc(S(=O)(=O)N(C)C[C@@H]2Oc3c(NC(=O)Nc4ccc(C(F)(F)F)cc4)cccc3C(=O)N([C@@H](C)CO)C[C@H]2C)cc1	nt	nt	9.6	nt
Cc1cccc(OCCCn2c(=O)sc3ccccc32)c1	32.7	38.9	54.0*	nt
COc1cccc(NC(=O)NCCC2=CCCCC2)c1	45.8	19.2	?	-6.1
CC(=O)N(C)C[C@@H]1Oc2ncc(-c3ccccc3C)cc2C(=O)N([C@@H](C)CO)C[C@H]1C	nt	nt	-0.3	nt
CCc1ccc(-c2ccc(SCc3ccccn3)nn2)cc1	42.3	20.2	63.0*	10.6
O=C(c1ccc(Cl)cc1)N1CCn2c1nc1ccccc12	34.9	-0.9	49.1*	-3.6
Cc1ccc(Cn2ncc3c(N4CCN(C)CC4)ncnc32)cc1	-81.1	-74.6*	nt	-4.5
COc1cccc(-c2cc(C(=O)Nc3cccnc3Cl)no2)c1	38.8	26.0	5.2	11.3
C[C@@H]1CN([C@H](C)CO)C(=O)c2cc(/C=C/c3ccccc3)cnc2O[C@H]1CN(C)C(=O)c1ccc(F)cc1	nt	nt	-3.3	nt
COc1ccc(-c2cn[nH]c2-c2ccc(OCc3ccc([N+](=O)[O-])cc3)cc2O)cc1OC	56.6*	29.5	-0.4	8.5
CCCNC(=O)COc1ccc2c(=O)c(Oc3ccccc3F)coc2c1	-76.7	-69.5*	nt	-17.0
CC(=O)COC(=O)c1ccc2noc(-c3ccccc3)c2c1	16.6	2.6	27.2	2.2
C[C@@H]1CN([C@@H](C)CO)S(=O)(=O)c2ccc(C#CC3(O)CCCC3)cc2O[C@@H]1CN(C)C(=O)Cc1ccccc1	nt	nt	-0.8	nt
NC(=O)C1CCN(C2=C(Cl)C(=O)c3ccccc3C2=O)CC1	74.6*	40.6	0.3	?
COc1ccccc1NC(=O)Nc1ccc2c(c1)OC[C@@H](C)N(Cc1ccccc1Cl)C[C@@H](C)[C@H](OC)CN(C)C2=O	nt	nt	10.6	nt
Cc1ccccc1C(=O)O/N=C(\N)Cc1cccs1	10.9	20.5	52.6*	-2.8
C/C(NC(=O)c1cccc(F)c1)=C1/C(=O)C[C@@H]2[C@H]1C2(C)C	39.6	38.4	64.8*	-6.5
Cc1ccccc1NC(=S)c1ccc2ccccc2n1	39.4	18.3	70.0*	0.1
C[C@@H]1CN([C@H](C)CO)C(=O)c2cc(C#CC3(O)CCCC3)cnc2O[C@H]1CN(C)S(C)(=O)=O	nt	nt	0.1	nt
CC(NC(=O)C1CCN(CCOc2ccc(Cl)cc2)CC1)c1cccc2ccccc12 (stereo unspecified)	nt	nt	-8.7	66.0*
O=C(Nc1nccs1)c1ccc(-c2ccccc2Cl)o1	60.8*	21.2	nt	-8.1
COc1ccc2oc(=O)c(-c3nc4ccccc4o3)cc2c1	0.8	3.3	nt	1.8
O=C(Nc1ccccc1)N1C[C@@H]2[C@H](c3ccccc31)[C@@H](CO)N2C(=O)Cc1ccccn1	nt	nt	19.5	nt
CO[C@H]1CN(C)C(=O)c2ccc(NC(=O)C3CCC3)cc2OC[C@H](C)N(Cc2cccnc2)C[C@@H]1C	nt	nt	-0.5	nt
Cc1noc(C)c1NC(=O)N(C)C[C@@H]1OCCCC[C@@H](C)Oc2ccc(NS(=O)(=O)c3cn(C)cn3)cc2C(=O)N([C@H](C)CO)C[C@H]1C	nt	nt	-4.7	nt
